# From article PMC7862700, “An all-to-all approach to the identification of sequence-specific readers for epigenetic DNA modifications on cytosine”
# What was measured:
# Test in all cases: DAPPL (digital affinity profiling via proximity ligation, sequencing); 10 mM Tris-HCl pH 7.5, 50 mM NaCl, 1 mM DTT, 4% glycerol, room temperature, 30 min; GST-TFs on glutathione beads, 16-mer random dsDNA library, 0.1% formaldehyde crosslink after washing; high values mean tight binding
# Details in all cases: protein: recombinant; tags: N-terminal GST; dsDNA, one strand shown
# FLI1 = target: T1, FLI1 (Homo sapiens, UniProt Q01543 1-452)
# T1 sequence: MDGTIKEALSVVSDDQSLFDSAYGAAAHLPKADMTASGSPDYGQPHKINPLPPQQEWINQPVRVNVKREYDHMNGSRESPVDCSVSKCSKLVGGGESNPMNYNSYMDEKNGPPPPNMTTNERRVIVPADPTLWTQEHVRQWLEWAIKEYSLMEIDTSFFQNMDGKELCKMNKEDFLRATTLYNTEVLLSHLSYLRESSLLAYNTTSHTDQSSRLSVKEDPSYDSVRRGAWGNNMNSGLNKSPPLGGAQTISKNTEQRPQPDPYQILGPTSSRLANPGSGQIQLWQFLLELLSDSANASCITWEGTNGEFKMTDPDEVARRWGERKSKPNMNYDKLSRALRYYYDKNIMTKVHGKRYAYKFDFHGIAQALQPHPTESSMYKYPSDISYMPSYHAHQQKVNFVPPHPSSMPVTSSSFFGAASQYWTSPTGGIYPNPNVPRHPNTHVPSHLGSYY
# Summary of the method: (§1)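 Human transcription factors were made in yeast as GST fusions, captured on glutathione beads and barcoded with DNA. With a tag-only sample included, the pool was incubated with 200 nmole of a random double-stranded 16-mer DNA library in Tris/NaCl/DTT/glycerol buffer at room temperature for 30 min, then crosslinked with 0.1% formaldehyde after washing, ligated by proximity, amplified and sequenced. For binding signal, each hexamer's read frequency for a factor is divided by its frequency for the tag-only sample.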
# ELK1 = target: T2, ELK1 (Homo sapiens, UniProt P19419 1-428)
# T2 sequence: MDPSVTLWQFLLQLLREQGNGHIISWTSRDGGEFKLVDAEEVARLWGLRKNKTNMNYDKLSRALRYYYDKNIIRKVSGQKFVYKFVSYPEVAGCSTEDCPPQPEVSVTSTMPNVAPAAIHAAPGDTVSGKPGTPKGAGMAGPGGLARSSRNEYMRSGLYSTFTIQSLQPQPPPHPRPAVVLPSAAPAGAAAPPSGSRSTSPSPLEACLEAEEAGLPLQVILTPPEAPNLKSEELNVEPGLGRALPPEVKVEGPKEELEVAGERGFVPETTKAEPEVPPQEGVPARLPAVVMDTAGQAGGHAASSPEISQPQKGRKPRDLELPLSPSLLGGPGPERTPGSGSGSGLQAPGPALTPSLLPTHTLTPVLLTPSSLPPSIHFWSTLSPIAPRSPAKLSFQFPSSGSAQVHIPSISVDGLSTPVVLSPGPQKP
# Summary of the method: as §1
# GABPA = target: T3, GABPA (Homo sapiens, UniProt Q06546 1-454)
# T3 sequence: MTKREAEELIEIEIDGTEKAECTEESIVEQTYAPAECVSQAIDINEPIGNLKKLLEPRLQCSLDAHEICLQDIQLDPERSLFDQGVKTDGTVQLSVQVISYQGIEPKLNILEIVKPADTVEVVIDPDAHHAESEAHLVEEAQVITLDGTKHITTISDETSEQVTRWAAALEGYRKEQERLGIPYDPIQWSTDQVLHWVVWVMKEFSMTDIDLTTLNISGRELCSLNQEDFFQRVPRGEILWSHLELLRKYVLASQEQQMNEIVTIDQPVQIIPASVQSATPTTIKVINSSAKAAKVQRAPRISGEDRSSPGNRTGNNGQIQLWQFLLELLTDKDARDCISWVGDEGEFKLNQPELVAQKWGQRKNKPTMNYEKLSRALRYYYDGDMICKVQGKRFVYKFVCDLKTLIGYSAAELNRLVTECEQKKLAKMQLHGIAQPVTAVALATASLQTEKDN
# Summary of the method: as §1
# ERG = target: T4, ERG (Homo sapiens, UniProt P11308 1-479)
# T4 sequence: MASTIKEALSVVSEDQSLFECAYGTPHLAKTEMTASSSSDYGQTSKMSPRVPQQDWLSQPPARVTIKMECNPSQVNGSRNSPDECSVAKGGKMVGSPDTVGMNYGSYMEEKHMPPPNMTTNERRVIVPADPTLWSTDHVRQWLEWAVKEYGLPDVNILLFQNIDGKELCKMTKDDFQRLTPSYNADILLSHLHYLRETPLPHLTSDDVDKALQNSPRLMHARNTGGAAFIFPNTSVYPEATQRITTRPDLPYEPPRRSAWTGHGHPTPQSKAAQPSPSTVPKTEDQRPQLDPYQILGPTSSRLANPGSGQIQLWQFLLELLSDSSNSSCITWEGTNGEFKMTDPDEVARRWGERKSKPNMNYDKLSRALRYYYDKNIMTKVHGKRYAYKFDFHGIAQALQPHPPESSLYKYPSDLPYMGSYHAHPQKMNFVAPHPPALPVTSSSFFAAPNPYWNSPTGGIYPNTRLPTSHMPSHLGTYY
# Summary of the method: as §1
# ELF1 = ELF1 (Homo sapiens, UniProt P32519 1-619)
# Chain of ELF1 (P32519 whole entry): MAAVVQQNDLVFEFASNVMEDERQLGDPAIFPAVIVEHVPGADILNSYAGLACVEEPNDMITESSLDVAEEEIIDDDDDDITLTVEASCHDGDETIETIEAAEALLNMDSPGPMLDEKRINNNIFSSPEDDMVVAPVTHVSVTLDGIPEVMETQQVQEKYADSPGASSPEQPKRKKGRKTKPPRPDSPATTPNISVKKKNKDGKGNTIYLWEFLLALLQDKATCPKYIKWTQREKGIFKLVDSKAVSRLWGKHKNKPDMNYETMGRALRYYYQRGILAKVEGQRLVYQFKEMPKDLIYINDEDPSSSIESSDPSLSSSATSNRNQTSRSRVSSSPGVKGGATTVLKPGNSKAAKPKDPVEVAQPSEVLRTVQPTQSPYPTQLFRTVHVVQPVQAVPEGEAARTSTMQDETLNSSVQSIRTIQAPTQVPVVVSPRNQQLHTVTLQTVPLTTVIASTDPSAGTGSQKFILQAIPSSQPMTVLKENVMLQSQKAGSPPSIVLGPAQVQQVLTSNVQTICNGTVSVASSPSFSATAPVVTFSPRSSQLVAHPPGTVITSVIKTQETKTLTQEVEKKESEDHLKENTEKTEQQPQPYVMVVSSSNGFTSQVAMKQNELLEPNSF
# Summary of the method: as §1
# EHF = target: T5, EHF (Homo sapiens, UniProt Q9NZC4 1-300)
# T5 sequence: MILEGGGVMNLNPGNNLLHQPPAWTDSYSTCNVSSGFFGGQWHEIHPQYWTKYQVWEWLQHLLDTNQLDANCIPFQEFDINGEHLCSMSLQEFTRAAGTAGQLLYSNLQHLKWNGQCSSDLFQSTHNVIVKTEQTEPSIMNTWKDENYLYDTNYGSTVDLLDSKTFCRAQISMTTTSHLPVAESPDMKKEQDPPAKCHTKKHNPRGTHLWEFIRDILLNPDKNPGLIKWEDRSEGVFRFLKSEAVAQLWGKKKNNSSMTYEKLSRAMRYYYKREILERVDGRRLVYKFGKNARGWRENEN
# Summary of the method: as §1
# SPI1 = SPI1 (Homo sapiens, UniProt P17947 1-270)
# Summary of the method: as §1
# SPIB = SPIB (Homo sapiens, UniProt Q01892 1-262)
# Chain of SPIB (Q01892 whole entry): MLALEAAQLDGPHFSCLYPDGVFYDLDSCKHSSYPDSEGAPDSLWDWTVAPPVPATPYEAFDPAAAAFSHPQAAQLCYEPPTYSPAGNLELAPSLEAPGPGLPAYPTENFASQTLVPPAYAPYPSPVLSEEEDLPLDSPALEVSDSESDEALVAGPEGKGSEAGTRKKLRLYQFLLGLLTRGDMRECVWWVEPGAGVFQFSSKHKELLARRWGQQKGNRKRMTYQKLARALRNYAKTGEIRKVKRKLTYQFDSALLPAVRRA
# Summary of the method: as §1
# ELK3 = target: T6, ELK3 (Homo sapiens, UniProt P41970 1-407)
# T6 sequence: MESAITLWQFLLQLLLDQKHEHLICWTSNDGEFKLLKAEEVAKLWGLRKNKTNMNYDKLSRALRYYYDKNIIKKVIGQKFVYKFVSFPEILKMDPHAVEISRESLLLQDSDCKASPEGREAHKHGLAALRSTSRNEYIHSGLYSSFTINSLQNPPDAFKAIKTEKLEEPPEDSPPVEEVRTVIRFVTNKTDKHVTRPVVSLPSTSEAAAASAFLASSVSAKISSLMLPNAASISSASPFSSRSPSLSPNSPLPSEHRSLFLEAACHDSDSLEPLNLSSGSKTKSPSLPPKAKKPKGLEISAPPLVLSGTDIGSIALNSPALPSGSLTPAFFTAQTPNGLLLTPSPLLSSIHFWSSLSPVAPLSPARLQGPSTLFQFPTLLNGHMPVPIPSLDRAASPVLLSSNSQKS
# Summary of the method: as §1
# FEV = target: T7, FEV (Homo sapiens, UniProt Q99581 1-238)
# T7 sequence: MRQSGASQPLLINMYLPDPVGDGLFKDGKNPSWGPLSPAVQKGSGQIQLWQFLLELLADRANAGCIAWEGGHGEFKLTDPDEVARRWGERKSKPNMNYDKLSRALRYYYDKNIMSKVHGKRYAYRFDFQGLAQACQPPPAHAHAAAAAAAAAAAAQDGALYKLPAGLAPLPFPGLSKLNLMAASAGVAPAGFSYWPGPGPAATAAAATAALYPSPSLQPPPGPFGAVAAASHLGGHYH
# Summary of the method: as §1
# ETV5 = ETV5 (Homo sapiens, UniProt P41161 1-510)
# Chain of ETV5 (P41161 whole entry): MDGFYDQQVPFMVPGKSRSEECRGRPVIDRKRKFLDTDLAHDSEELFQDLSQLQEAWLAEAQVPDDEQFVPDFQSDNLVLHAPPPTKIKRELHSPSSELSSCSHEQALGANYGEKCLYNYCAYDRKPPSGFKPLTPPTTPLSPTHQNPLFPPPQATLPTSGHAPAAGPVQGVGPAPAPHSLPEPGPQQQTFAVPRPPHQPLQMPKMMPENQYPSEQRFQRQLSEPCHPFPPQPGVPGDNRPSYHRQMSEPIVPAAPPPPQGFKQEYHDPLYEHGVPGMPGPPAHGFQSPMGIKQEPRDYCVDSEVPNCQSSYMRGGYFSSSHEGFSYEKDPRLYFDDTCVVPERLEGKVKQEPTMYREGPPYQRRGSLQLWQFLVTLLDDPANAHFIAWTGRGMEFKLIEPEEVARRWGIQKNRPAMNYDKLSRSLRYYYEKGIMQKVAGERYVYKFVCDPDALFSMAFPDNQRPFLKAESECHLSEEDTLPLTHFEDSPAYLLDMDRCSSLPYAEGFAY
# Summary of the method: as §1
# SPIC = target: T8, SPIC (Homo sapiens, UniProt Q8N5J4 1-248)
# T8 sequence: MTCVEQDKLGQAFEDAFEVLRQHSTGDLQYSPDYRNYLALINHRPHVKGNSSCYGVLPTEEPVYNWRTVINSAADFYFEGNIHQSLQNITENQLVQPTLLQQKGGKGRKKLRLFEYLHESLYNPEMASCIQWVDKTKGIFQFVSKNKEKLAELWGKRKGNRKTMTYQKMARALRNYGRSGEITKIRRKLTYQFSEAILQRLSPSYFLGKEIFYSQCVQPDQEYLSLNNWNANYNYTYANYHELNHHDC
# Summary of the method: as §1
# ELF4 = ELF4 (Homo sapiens, UniProt Q99607 1-663)
# Chain of ELF4 (Q99607 whole entry): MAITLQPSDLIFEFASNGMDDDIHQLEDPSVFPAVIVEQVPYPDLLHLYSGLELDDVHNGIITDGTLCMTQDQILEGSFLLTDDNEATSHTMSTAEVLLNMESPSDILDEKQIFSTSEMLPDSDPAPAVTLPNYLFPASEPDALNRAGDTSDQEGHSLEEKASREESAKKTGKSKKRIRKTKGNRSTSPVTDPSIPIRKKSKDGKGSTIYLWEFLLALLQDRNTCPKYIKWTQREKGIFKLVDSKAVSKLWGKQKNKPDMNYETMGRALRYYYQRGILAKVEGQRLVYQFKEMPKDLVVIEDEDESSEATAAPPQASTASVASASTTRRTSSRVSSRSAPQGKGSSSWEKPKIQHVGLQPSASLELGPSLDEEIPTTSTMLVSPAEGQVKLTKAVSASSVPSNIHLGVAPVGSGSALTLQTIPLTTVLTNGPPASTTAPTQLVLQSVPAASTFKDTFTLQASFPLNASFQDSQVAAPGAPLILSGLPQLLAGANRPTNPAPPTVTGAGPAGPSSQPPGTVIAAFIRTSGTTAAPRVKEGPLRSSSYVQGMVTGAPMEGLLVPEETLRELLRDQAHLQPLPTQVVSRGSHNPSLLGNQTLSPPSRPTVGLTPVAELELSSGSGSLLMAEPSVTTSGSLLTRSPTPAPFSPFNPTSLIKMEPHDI
# Summary of the method: as §1
# ELK4 = target: T9, ELK4 (Homo sapiens, UniProt P28324-2 1-405)
# T9 sequence: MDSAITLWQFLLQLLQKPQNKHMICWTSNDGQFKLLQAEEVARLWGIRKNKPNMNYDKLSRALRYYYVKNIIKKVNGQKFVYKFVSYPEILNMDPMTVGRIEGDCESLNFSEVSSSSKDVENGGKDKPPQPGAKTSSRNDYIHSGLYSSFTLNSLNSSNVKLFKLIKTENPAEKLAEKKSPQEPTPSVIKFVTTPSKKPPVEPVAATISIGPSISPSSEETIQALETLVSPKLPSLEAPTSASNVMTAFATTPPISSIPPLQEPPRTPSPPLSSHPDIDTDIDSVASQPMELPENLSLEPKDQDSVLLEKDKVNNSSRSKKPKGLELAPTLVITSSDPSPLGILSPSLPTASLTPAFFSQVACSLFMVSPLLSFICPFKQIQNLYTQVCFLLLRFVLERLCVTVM
# Summary of the method: as §1
# ETV2 = target: T10, ETV2 (Homo sapiens, UniProt O00321 1-342)
# T10 sequence: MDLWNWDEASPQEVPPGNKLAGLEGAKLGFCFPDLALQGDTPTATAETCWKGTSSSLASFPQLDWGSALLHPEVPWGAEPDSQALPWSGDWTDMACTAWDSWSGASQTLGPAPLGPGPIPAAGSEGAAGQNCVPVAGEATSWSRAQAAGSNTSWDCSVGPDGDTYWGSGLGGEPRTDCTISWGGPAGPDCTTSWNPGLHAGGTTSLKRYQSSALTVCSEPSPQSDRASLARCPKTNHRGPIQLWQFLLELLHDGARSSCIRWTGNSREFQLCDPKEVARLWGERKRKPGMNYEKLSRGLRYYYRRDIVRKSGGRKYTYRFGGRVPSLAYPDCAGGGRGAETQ
# Summary of the method: as §1
# ELF3 = target: T11, ELF3 (Homo sapiens, UniProt P78545 1-371)
# T11 sequence: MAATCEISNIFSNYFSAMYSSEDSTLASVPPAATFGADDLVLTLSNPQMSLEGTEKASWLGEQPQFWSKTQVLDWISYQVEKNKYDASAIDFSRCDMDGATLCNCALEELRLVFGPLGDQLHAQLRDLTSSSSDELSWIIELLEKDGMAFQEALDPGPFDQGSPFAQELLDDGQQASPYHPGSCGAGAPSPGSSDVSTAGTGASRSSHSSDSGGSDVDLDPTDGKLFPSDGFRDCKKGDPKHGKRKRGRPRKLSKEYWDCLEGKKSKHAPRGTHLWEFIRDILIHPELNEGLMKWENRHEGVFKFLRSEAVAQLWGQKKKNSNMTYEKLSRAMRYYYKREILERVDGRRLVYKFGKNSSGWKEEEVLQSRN
# Summary of the method: as §1
# ETV1 = ETV1 (Homo sapiens, UniProt P50549 1-477)
# Chain of ETV1 (P50549 whole entry): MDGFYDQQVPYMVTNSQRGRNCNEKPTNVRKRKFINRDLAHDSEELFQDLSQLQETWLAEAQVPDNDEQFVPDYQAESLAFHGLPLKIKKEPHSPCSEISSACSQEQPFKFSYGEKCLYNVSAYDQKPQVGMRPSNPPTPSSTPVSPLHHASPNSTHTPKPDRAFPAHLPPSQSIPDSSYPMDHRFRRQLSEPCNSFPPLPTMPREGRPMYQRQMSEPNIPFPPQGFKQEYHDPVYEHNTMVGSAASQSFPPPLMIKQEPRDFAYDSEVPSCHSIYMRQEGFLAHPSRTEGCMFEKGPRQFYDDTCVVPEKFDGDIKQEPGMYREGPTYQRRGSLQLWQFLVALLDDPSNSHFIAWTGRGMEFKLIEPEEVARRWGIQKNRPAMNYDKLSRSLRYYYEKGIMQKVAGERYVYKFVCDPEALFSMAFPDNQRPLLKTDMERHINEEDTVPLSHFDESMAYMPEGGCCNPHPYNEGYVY
# Summary of the method: as §1
# CRX = CRX (Homo sapiens, UniProt O43186 1-299)
# Chain of CRX (O43186 whole entry): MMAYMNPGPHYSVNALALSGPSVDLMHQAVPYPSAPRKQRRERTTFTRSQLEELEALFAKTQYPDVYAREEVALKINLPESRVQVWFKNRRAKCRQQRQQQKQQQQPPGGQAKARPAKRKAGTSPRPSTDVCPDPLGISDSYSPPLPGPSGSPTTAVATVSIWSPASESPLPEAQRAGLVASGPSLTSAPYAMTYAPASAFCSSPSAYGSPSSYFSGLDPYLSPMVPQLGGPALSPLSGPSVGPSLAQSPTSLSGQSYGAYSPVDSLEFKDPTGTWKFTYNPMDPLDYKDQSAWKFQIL
# Summary of the method: as §1
Sequence,binding signal (FLI1),binding signal (ELK1),binding signal (GABPA),binding signal (ERG),binding signal (ELF1),binding signal (EHF),binding signal (SPI1),binding signal (SPIB),binding signal (ELK3),binding signal (FEV),binding signal (ETV5),binding signal (SPIC),binding signal (ELF4),binding signal (ELK4),binding signal (ETV2),binding signal (ELF3),binding signal (ETV1),binding signal (CRX)
TGACAC,"1.13 fold enrichment (6-mer frequency, TF over GST control)","1.27 fold enrichment (6-mer frequency, TF over GST control)","1.07 fold enrichment (6-mer frequency, TF over GST control)","1.2 fold enrichment (6-mer frequency, TF over GST control)","1.17 fold enrichment (6-mer frequency, TF over GST control)","1.15 fold enrichment (6-mer frequency, TF over GST control)","1.13 fold enrichment (6-mer frequency, TF over GST control)","1.11 fold enrichment (6-mer frequency, TF over GST control)","1.22 fold enrichment (6-mer frequency, TF over GST control)","1.11 fold enrichment (6-mer frequency, TF over GST control)","1.11 fold enrichment (6-mer frequency, TF over GST control)","1.07 fold enrichment (6-mer frequency, TF over GST control)","1.1 fold enrichment (6-mer frequency, TF over GST control)","1.18 fold enrichment (6-mer frequency, TF over GST control)","1.15 fold enrichment (6-mer frequency, TF over GST control)","1.14 fold enrichment (6-mer frequency, TF over GST control)","1.1 fold enrichment (6-mer frequency, TF over GST control)",
TTGTTG,"1.03 fold enrichment (6-mer frequency, TF over GST control)","1.12 fold enrichment (6-mer frequency, TF over GST control)","1.07 fold enrichment (6-mer frequency, TF over GST control)","1.1 fold enrichment (6-mer frequency, TF over GST control)","1.14 fold enrichment (6-mer frequency, TF over GST control)","1.12 fold enrichment (6-mer frequency, TF over GST control)","1.15 fold enrichment (6-mer frequency, TF over GST control)","1.05 fold enrichment (6-mer frequency, TF over GST control)","1.12 fold enrichment (6-mer frequency, TF over GST control)","1.01 fold enrichment (6-mer frequency, TF over GST control)","1.08 fold enrichment (6-mer frequency, TF over GST control)","1.19 fold enrichment (6-mer frequency, TF over GST control)","1.21 fold enrichment (6-mer frequency, TF over GST control)","1.19 fold enrichment (6-mer frequency, TF over GST control)","1.09 fold enrichment (6-mer frequency, TF over GST control)","1.15 fold enrichment (6-mer frequency, TF over GST control)","1.21 fold enrichment (6-mer frequency, TF over GST control)","1.09 fold enrichment (6-mer frequency, TF over GST control)"
